This is an account of results in PubChem BioAssay (Tox21).

Records with an inconclusive call do not appear. Values without a mark were called inactive. The source made the active and inactive calls. Calls come from the whole dose curve; as a rule, active = well fitted cell-killing curve with a large enough effect in the repeat runs; inconclusive = weak or mixed curves; inactive = flat fitted curve, though single readings scatter.
% is set by controls: 0 for no effect and ±100 for the full control effect.

A short description of this experiment: qHTS RealTime-Glo MT Cell Viability Assay in HepG2 cells - 32 hour (AID 1224877). Note: nearly all actives have a fitted effect of over 55% in size. To be noted: RealTime-Glo luminescence; series mostly up to 76.8 µM. The source says:
U.S. Tox21 Program National Center for Advancing Translational Sciences [NCATS] NIH Chemical Genomics Center [NCGC] U.S. Environmental Protection Agency [EPA] National Institutes of Environmental Health Sciences [NIEHS] National Toxicology Program [NTP] U.S. Food and Drug Administration [FDA] Tox21 Assay Overview: Measure of cell viability is critical in the cell-base assay. Analysis of cell viability is necessary for the characterization of cell responses to cytotoxic drugs and environmental stress. A RealTime-Glo MT Cell Viability Assay to monitor cell viability in real time of continues cell culture during 40 hours of compound treatment was used to screen Tox21 10K library compounds in HepG2 cells. The RealTime-Glo MT Cell Viability Assay is a nonlytic, homogeneous, bioluminescent method to measure cell viability in real time using a simple, plate-based method. The assay involves adding NanoLuc luciferase and a cell-permeant prosubstrate to cells in culture. Viable cells reduce the proprietary prosubstrate to generate a substrate for NanoLuc luciferase. This substrate diffuses from cells into the surrounding culture medium, where it is rapidly used by the NanoLuc Enzyme to produce a luminescent signal. The signal correlates with the number of viable cells, making the assay well suited for cytotoxicity studies.
Tox21 Assay Protocol Summary: The mixture of HepG2 cell suspension and reagents were dispensed at 600cells/6 ul/well in 1536-well tissue culture treated black solid bottom plates using a Multidrop dispenser. After the assay plates were incubated at a 37 C/5% CO2 incubator for 5 hours, 23 nL of compounds dissolved in DMSO, positive and negative controls was transferred to the assay plate by a pintool work station. The plates were incubated at 37 C for 40 hours. The luminescence intensity were measured at 0h, 8h, 16h, 24h, 32h and 40h time points using ViewLux plate reader during compound treatment.
For orientation: Quantitative high-throughput screening tests each substance at several concentrations.
Consider `COC(=O)c1ccccc1C(=O)c1ccc(OCCN2CCCCC2)cc1`, for which the molecule was classed as inactive.

Regarding `O=C1CCCC(=O)O1`, the result was inactive.

As to `CCCC(=O)C(C)=O`, the call was inactive.

Regarding `N[C@@H](CCC(=O)Nc1ccc([N+](=O)[O-])cc1)C(=O)O`, the call was inactive.

As for `CCCCCCCCSCC`, the molecule was classed as inactive.

`CC(=O)c1ccc2c(c1)Cc1ccccc1-2`: the outcome was inactive.

Regarding `CC(=O)c1sc(C)nc1C`, the call was inactive.

For `CN(C)c1ccc(C=O)cc1`, the call was inactive.

Regarding `CNC(=O)[C@H]1O[C@@H](n2cnc3c(NCc4cc(Cl)ccc4OCc4cc(C)no4)ncnc32)[C@H](O)[C@@H]1N`, the result was inactive.

For `CC(C)=O`, the result was inactive.

On to `CC(CC=O)CCCC(C)(C)O` (stereo not given), for which the outcome was inactive.

Regarding `Nc1ncnc(Nc2ccccc2)n1`, the call was inactive.

Turning to `CO[C@@H]1[C@@H](OC(N)=O)[C@@H](O)[C@H](Oc2ccc3c(O)c(NC(=O)c4ccc(O)c(CC=C(C)C)c4)c(=O)oc3c2C)OC1(C)C`, the outcome was inactive.

For the molecule `CCCCCCCC/C=C\CCCCCCCC(=O)OCCCC`, the activity change, negative = cytotoxic is 6.1% [at 15.8 µM].

Consider `Cc1ccc(S(=O)(=O)O)c(C)c1`, for which the molecule was classed as inactive.

For `CCCCCCCCC1CCC(=O)O1` (stereo not given), the molecule was called inactive.

Regarding `O=C(OCC(COC(=O)c1cccnc1)(COC(=O)c1cccnc1)COC(=O)c1cccnc1)c1cccnc1`, the call was inactive.

`C[C@H](CCC(=O)O)[C@H]1CC[C@H]2[C@@H]3C(=O)C[C@@H]4CC(=O)CC[C@]4(C)[C@H]3CC(=O)[C@]12C`: the outcome was inactive.

`C=COCCOCCOCCOC=C`: the molecule was called inactive.

As for `BrCc1cccc(Oc2ccccc2)c1`, the result was inactive.

For the molecule `O=C(OCC(O)CO)c1ccccc1Nc1ccnc2c(C(F)(F)F)cccc12` (stereo not given), the molecule was called inactive.

Consider `CCCC/C=C\CCCCCCCCCC=O`, for which the result was inactive.

`C=C(C)C(=O)OCC(C)(C)COC(=O)C(=C)C`: the molecule was called inactive.

Regarding `CCc1ccc(C=O)cc1`, the molecule was called inactive.

As for `CCOC(=O)c1ccc(OC(=O)CCCCCN=C(N)N)cc1`, the molecule was called inactive.

For the molecule `CC(C)(C)OC(=O)c1ccc(O)cc1`, the outcome was inactive.

As to `CCCCCCCCCCl`, the outcome was inactive.

On to `O=P(O)(O)OP(=O)(O)O`, for which the call was inactive.

As for `Cc1ccccc1OCC(O)CO` (stereo not given), the molecule was called inactive.

In the case of `O=C(O)C(=O)Cc1ccccc1`, the call was inactive.

`C[Si](C)(C)C`: the molecule was called inactive.

For `ClCCCl`, the outcome was inactive.

As to `CC/C=C\CC1=C(C)CCC1=O`, the result was inactive.

Consider `Brc1ccc(-c2ccccc2)cc1`, for which the molecule was called inactive.

In the case of `CC(=O)Nc1cccc(C)c1`, the molecule was classed as inactive.

Regarding `OCCN(CCO)c1cccc(Cl)c1`, the molecule was called inactive.

As for `COC(=O)CCc1ccc(OCC(O)CNC(C)C)cc1` (stereo not given), the outcome was inactive.

As for `Oc1cn2c(n1)Nc1ccc(Cl)c(Cl)c1C2`, the activity change, negative = cytotoxic was -1.97% [at 15.8 µM].

On to `CCCCCCN`, for which the molecule was called inactive.

As to `OCCC(F)(F)C(F)(F)C(F)(F)C(F)(F)C(F)(F)C(F)(F)C(F)(F)C(F)(F)F`, the molecule was called inactive.
